Test results reported in PubChem BioAssay.
Calls of active or inactive are those of the source.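 Rule for the calls, unless noted: active = mean z-score across replicates of 1.96 or higher in either the MELAS or the Rieske mutant cell line; inactive = the rest.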

What was measured:
[1] = survival rescue of mitochondrial mutant cells in low glucose, primary screen, MELAS cybrids, Rieske KO mouse fibroblasts, CellTiter-Glo (AID 1508586);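 note: test concentration not given here; z relative to plate mean and SD of compound and empty wells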
[2] = viability rescue of complex I mutant cybrids, primary screen, cell-based, galactose medium, ATP luminescence (AID 1645843;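 active = z-score of at least 1.8 in each of two replicates, scored against plate mean and spread of sample wells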;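 note: positive z means more ATP and so rescue of galactose-driven cybrid death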); settings: complex I mutant cybrid cells, 72 h, stronger effect = higher value
[3] = MELAS cybrid survival, CellTiter-Glo 48 h, stronger effect = higher value
[4] = Rieske KO mouse fibroblast survival, CellTiter-Glo 72 h

SMILES	z-score [1, 3]	z-score [1, 4]	z-score [2]
CCN1CCN(C(=O)c2cc(-c3cc(C)cs3)cc(S(=O)(=O)N3CCOCC3)c2)CC1	-0.416 (inactive)	-0.432	2.05 (inactive)
CCCn1nc(C(=O)N2CCCCC2)c2c1CCC(NCc1cccnc1)C2 (stereo unspecified)	-0.0243 (inactive)	-0.185	-1.06 (inactive)
Cc1csc(-c2cc(C(=O)N3CCC(N(C)C)C3)cc(S(=O)(=O)N3CCOCC3)c2)c1 (stereo unspecified)	-0.101 (inactive)	0.349	0.805 (inactive)
NCCCC[C@@H]1NC(=O)[C@@H]2C[C@H](NC(=O)c3sccc3Cl)CN2C1=O	-0.4 (inactive)	-0.67	-0.915 (inactive)
CC(C)/C=C/CNc1cc(C(=O)NCc2cn3ccccc3n2)cc(S(=O)(=O)NC(C)C)c1	1.64 (inactive)	-0.726	-1.65 (inactive)
CN1CCCc2cc(C(=O)N3CC(=O)N(Cc4ccccc4)CC(OCc4ccccn4)C3)ccc21 (stereo unspecified)	-0.626 (inactive)	-0.731	0.21 (inactive)
Cc1csc(SCC(=O)N2CCc3c(cc(-c4csc5ccccc45)c(=O)n3C)C2)n1	-0.151 (inactive)	0.398	1.5 (inactive)
COC(=O)CCN1CC(OCc2cccc(OC)c2)CN(C(=O)CCc2cccs2)CC1=O (stereo unspecified)	-0.467 (inactive)	-0.256	0.52 (inactive)
CC(C)CCN1C(=O)N(C(C)C)C(=O)C12CCN(Cc1ccc(CN3CCCCC3)s1)CC2	-0.0425 (inactive)	-0.0124	1.27 (inactive)
CCN1C(=O)N(CCc2ccccc2)C2(CCN(Cc3cnn(-c4ccccc4OC)c3)CC2)C1=O	0.108 (inactive)	0.254	-0.37 (inactive)
CC(C)[C@@H]1NC(=O)[C@@H]2C[C@H](NC(=O)c3cc(C(C)(C)C)nn3C)CN2C1=O	0.0639 (inactive)	0.0296	-0.355 (inactive)
O=C(N[C@H]1C[C@H]2C(=O)N3CCC[C@H]3C(=O)N2C1)c1cccnc1Oc1ccc(Cl)cc1	-0.353 (inactive)	-0.898	-0.34 (inactive)
COC(=O)c1c(NC(=O)Cc2ccccc2)c2cc(NCc3nccs3)cnc2n1CC(C)C	-0.876 (inactive)	1.74	-1.62 (inactive)
O=C(CC1=CCCCC1)N1CCc2c(cc(-c3cccc(F)c3)c(=O)n2CCN2CCCCC2)C1	-0.288 (inactive)	-0.152	0.55 (inactive)
Cc1cc(-c2cc3c(n(C)c2=O)CCN(Cc2c(C)nc4sccn24)C3)ccc1F	-0.189 (inactive)	0.11	0.27 (inactive)
O=C1N[C@H](CO)C(=O)N2CCN(C(=O)c3ccc(F)cc3)C[C@H]12	1.91 (inactive)	-0.948	-0.325 (inactive)
Cn1c2c(cc(-c3ccc(OC(F)(F)F)cc3)c1=O)CN(C(=O)C1CC(=O)c3ccccc31)CC2 (stereo unspecified)	0.0877 (inactive)	0.643	0.305 (inactive)
CCOC(=O)c1nn(CCc2ccc(OC)cc2)c2c1CN(Cc1cccn1-c1ccccn1)CC2	-0.341 (inactive)	0.052	-1.34 (inactive)
COc1ccc(CN2C[C@@H](CN3CCOCC3)C[C@@H](C(=O)NCC3CCCO3)C2)cc1OC (stereo partly specified)	0.0226 (inactive)	0.461	1.14 (inactive)

SMILES	z-score [1, 3]	z-score [1, 4]	z-score [2]
COc1cc(CN2CCc3c(cc(Cc4ccccc4C)c(=O)n3CC3CC3)C2)ccc1O	-0.322 (inactive)	-0.319	-1.32 (inactive)
CCCCNC(=O)[C@@H]1C[C@H](CN2CCOCC2)CN(CCc2ccccc2)C1	1.78 (inactive)	-0.178	-0.965 (inactive)
CN(C)C(=O)c1nn(Cc2ccccc2)c2c1CN(C(=O)C1CC(=O)Nc3ccccc31)CC2 (stereo unspecified)	-0.404 (inactive)	-0.253	0.725 (inactive)
CCc1ccc(CNc2cnc3c(c2)c(NC(=O)c2cccnc2)c(C(=O)OC)n3CC(C)C)o1	3.75 (active)	4.55	-1.67 (inactive)
CCOC(=O)N1CCC(NC2CCc3c(c(C(=O)N(C)C)nn3Cc3ccccc3)C2)CC1 (stereo unspecified)	-0.0814 (inactive)	0.468	-0.835 (inactive)
C=CCn1nc(C(=O)N2CCSCC2)c2c1CCC(N1CCOc3ccc(Cl)cc3C1)C2 (stereo unspecified)	-0.526 (inactive)	-0.713	0.51 (inactive)
Cc1cnc(CNC(=O)c2cc(-c3ccccc3)cc(S(=O)(=O)N3CCN(C)CC3)c2)cn1	0.213 (inactive)	-0.355	-0.045 (inactive)
CN1C(=O)N(CCCc2ccncc2)C(=O)C12CCN(C1CCSCC1)CC2	-0.208 (inactive)	-0.033	1.08 (inactive)
COCCn1c(C(=O)OC)c(NC(=O)c2ccco2)c2cc(NC3CCc4ccccc4C3)cnc21 (stereo unspecified)	9.06 (active)	-2	-1.68 (inactive)
COc1ccc(-c2cc3c(n(C)c2=O)CCN(C2CCSC2)C3)c2ccc(C)nc12 (stereo unspecified)	-0.852 (inactive)	-0.332	1.09 (inactive)
Cc1cc(-c2cc3c(n(Cc4cccnc4)c2=O)CCN(C(=O)C2Cc4ccccc4O2)C3)ccc1F (stereo unspecified)	-0.406 (inactive)	1.95	-0.785 (inactive)
CCOC(=O)c1nn(CC)c2c1CN(C(=O)Cn1nc(-c3ccccc3)c3ccccc3c1=O)CC2	-0.0607 (inactive)	0.472	0.925 (inactive)
Cc1ccc(-c2cc(C(=O)NCc3c(C)nn(C)c3C)cc(S(=O)(=O)N3CCOCC3)c2)s1	-0.303 (inactive)	-0.219	0.42 (inactive)
Cc1csc(-c2cc(C(=O)NCCN3CCCCC3)cc(S(=O)(=O)N3CCOCC3)c2)c1	0.0708 (inactive)	-0.233	-0.485 (inactive)
CCc1nc(CNc2cc(C(=O)Nc3ccc4c(c3)CCC4)cc(S(=O)(=O)NC)c2)c(C)[nH]1	-0.12 (inactive)	-0.343	0.065 (inactive)
CC(C)CN1CC(OCc2cccc(F)c2)CN(C(=O)c2cccc(N3CCNC3=O)c2)CC1=O (stereo unspecified)	-0.284 (inactive)	-0.354	0.795 (inactive)
COCCn1c(C(=O)OC)c(NC(=O)Cc2ccccc2)c2cc(NC(C)CCO)cnc21 (stereo unspecified)	-0.113 (inactive)	0.262	-0.97 (inactive)
C=CCn1nc(C(=O)N2CCCCCC2)c2c1CCC(NCc1cc(-c3ccccc3)on1)C2 (stereo unspecified)	-0.0315 (inactive)	0.236	-1.62 (inactive)
CC(C)=CCNc1cc(C(=O)NCc2cn3ccccc3n2)cc(S(=O)(=O)NC(C)C)c1	-0.403 (inactive)	-0.764	-0.5 (inactive)

SMILES	z-score [1, 3]	z-score [1, 4]	z-score [2]
CC1=C(C(=O)N2CCc3c(c(C(=O)NCc4nccs4)nn3Cc3ccccc3)C2)OCCO1	-0.132 (inactive)	0.241	0.605 (inactive)
CN(C)CCCNC(=O)[C@@H]1C[C@H](CN2CCOCC2)CN(CCc2ccccc2)C1	-0.339 (inactive)	-0.139	-0.365 (inactive)
CN1CC(=O)N2CCN(C(=O)NCc3ccccc3)C[C@@H]2C1=O	-0.0344 (inactive)	-0.297	-0.795 (inactive)
CCN(CC)CCNC(=O)c1cc(-c2cc(C)cs2)cc(S(=O)(=O)N2CCOCC2)c1	-0.44 (inactive)	-0.00741	1.25 (inactive)
NCCCC[C@@H]1NC(=O)[C@@H]2C[C@H](NCc3nc(-c4ccccc4)cs3)CN2C1=O	-0.0314 (inactive)	0.0831	-0.77 (inactive)
CCN1C(=O)N(Cc2cccc(OC)c2)C(=O)C12CCN(CC1CC=CCC1)CC2 (stereo unspecified)	-0.681 (inactive)	-0.854	-0.435 (inactive)
Cc1ccccc1CN[C@H]1C[C@H]2C(=O)N[C@@H]([C@@H](C)O)C(=O)N2C1	0.0812 (inactive)	-0.372	0.715 (inactive)
Cc1ccc(N2CCN(C3CCc4c(c(C(=O)N5CCSCC5)nn4C)C3)CC2)c(C)c1 (stereo unspecified)	-0.0351 (inactive)	-0.612	0.195 (inactive)
O=C(C1COc2ccccc2C1)N1CC(=O)N(C2CCCCC2)CC(OCc2ccccn2)C1 (stereo unspecified)	0.04 (inactive)	-1.17	2.08 (inactive)
O=c1c(-c2ccccc2Cl)cc2c(n1Cc1ccncc1)CCN(Cc1ccnc3ccccc13)C2	-0.09 (inactive)	-0.0903	0.915 (inactive)
C[C@H]1NC(=O)[C@@H]2C[C@H](NC(=O)c3cnn(-c4ccccc4)c3C(F)(F)F)CN2C1=O	0.896 (inactive)	-0.434	-1.26 (inactive)
COc1ccc(CN2CC(OCc3cccnc3)CN(C(=O)C3=NN(C)C(=O)CC3)CC2=O)cc1 (stereo unspecified)	-0.43 (inactive)	-0.34	1.23 (inactive)
CCN1C(=O)N(C)C(=O)C12CCN(Cc1cc3oc(C)c(-c4ccccc4)c3cc1OC)CC2	-0.0202 (inactive)	-0.474	1.74 (inactive)
C[C@@H](OCc1ccccc1)[C@@H]1NC(=O)[C@H]2CN(C(=O)Oc3ccccc3)CCN2C1=O	-0.153 (inactive)	-0.114	-1.46 (inactive)
CC(C)C[C@H]1NC(=O)[C@H]2CN(C(=O)OCc3ccccc3)CCN2C1=O	-0.0626 (inactive)	-0.118	-0.205 (inactive)
CC(C)CCNc1cc(C(=O)NCCn2ccnc2)cc(S(=O)(=O)Nc2ccccc2)c1	-0.318 (inactive)	-0.223	-0.47 (inactive)
Cc1ccc(C(C)CCN2CCc3c(c(C(=O)N4CCC(O)CC4)nn3CCc3ccccc3)C2)o1 (stereo unspecified)	-0.676 (inactive)	-0.539	0.6 (inactive)
CCCCNC(=O)[C@@H]1C[C@H](CN2CCOCC2)CN(Cc2ccccc2)C1	-0.071 (inactive)	-0.282	-0.205 (inactive)
O=C1CCCc2occ(C(=O)N3CC(=O)N(Cc4ccccc4)CC(OCc4ccccn4)C3)c21 (stereo unspecified)	-0.412 (inactive)	-0.733	2.83 (inactive)
